Reference: PubChem BioAssay AID2728 (Broad Institute, 2010)
This is one part of the list. Results filed as inconclusive are left out. Unmarked numbers belong to inactive results.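 The calls were made as follows: active = every replicate shows growth inhibition above 50%; inconclusive = at least half but not all replicates above 50% inhibition; inactive = under half of replicates above 50% inhibition.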

Assay: V. harveyi growth suppression by OD600 – strain BB721, absorbance OD600, cytotoxicity control for AI-2 quorum sensing inhibitors, confirmation (AID 2728)
Conditions: Vibrio harveyi BB721 growth, 9 h, at 7.5 µM, hits give high values

| Compound | growth inhibition [%] |
| --- | --- |
| CN(Cc1cnccn1)C(=O)c1cc(COc2cccc(C(F)(F)F)c2)on1 | 18.2 |
| CCOC(=O)c1nn(-c2cccc(C)c2)cc1C(=O)c1ccccc1 | -7.63 |
| O=C(/C=C/c1ccc2c(c1)OCCO2)c1ccc(O)cc1 | -21.7 |
| CC(CNc1ccc([N+](=O)[O-])cc1)NC(=O)c1ccccc1Br (stereo unspecified) | -16.1 |
| COC(=O)c1ccc(SCc2ccccc2)nc1 | -21 |
| O=C(COc1ncnc2ccccc12)NC(=O)NCc1ccccc1 | 27.2 |
| Cc1ccccc1NC(=O)CCOc1ccccc1 | -7.16 |
| COc1ccc(/C(N)=N/OC(=O)Cc2ccccc2)cc1 | -4.72 |
| COC(=O)C1CCN(C(=O)c2ccc3oc(Cc4ccc(Cl)cc4)nc3c2)CC1 | 19.1 |
| Cc1ccsc1C(=O)OCC(=O)c1cc2ccccc2o1 | 4.04 |
| Cc1cccc(CSc2ccc(-c3cccs3)nn2)c1 | -12.7 |
| CC(=O)c1cccc(OCc2cc(C(=O)NC(C)Cc3cccnc3)no2)c1 (stereo unspecified) | 8.38 |
| Cc1ccc(Cc2nc(-c3cccc(C)c3)no2)cc1 | 19.7 |
| N/C(=N\OC(=O)CCc1ccccc1)c1cccnc1 | 0.547 |
| CC(C)(C)c1ccc(OC2=CS(=O)(=O)c3ccccc32)cc1 | 26.8 |
| Cc1cc(CN(C)C(=O)c2cc(COc3ccc(C)c(C)c3)on2)n[nH]1 | 28.4 |

| Compound | growth inhibition [%] |
| --- | --- |
| O=C(Cn1cnc2ccccc2c1=O)Nc1cccc(S(=O)(=O)N2CCCCC2)c1 | 14 |
| O=C1COc2ccc(S(=O)(=O)Nc3ccc(OC(F)(F)F)cc3)cc2N1 | 55 |
| CCOc1ccc(/C=N/NC(N)=S)cc1 | 18 |
| Cc1ccc(Oc2cnn(-c3ccccc3)c(=O)c2Br)cc1 | 4.98 |
| Cc1cc(C(=O)OCC(=O)Nc2ccc(F)c(F)c2)c(C)o1 | -6.2 |
| Cc1nn(CC(=O)Nc2ccc(F)cc2)c(=O)c2ccccc12 | 0.351 |
| O=C(Nc1ccc(F)c(Cl)c1)C1CCN(S(=O)(=O)c2cccnc2)CC1 | 14.5 |
| O=C(COC(=O)C1CCCCC1)Nc1ccc([N+](=O)[O-])cc1 | -40.8 |
| O=C(/C=C/c1ccc2c(c1)OCO2)NCc1ccc(F)cc1 | 16.5 |
| O=C(CCC(=O)c1cccs1)Nc1nc2ccccc2s1 | -0.412 |
| Cc1ccc(NC(=O)C2CC2c2ccccc2)cc1 (stereo unspecified) | 7.3 |
| S=C(NCc1ccc(Cl)cc1)NC1CCCCC1 | 12.8 |
| O=C(c1cc(-c2cccc(O)c2)on1)N1CCc2ccccc2C1 | 2.13 |
| Cc1ccc(NS(=O)(=O)c2ccc3c(c2)NC(=O)CO3)cc1 | 18.2 |
| COc1cccc(NC(=O)NCc2ccc(F)cc2)c1 | -16.1 |
